High-throughput results as filed in PubChem BioAssay.
This is a sample that favours compounds with a hit; in the whole collection about 2.9% have one here.
Mtb FBA inh – Mtb FBA enzyme inhibitors, primary screen, biochemical, fluorescence, strain H37Rv | actives 2.3% (n = 360,000) | purified M. tuberculosis FBA, fluorescence read-out | Fructose-bisphosphate aldolase (Mycobacterium tuberculosis (strain ATCC 25618 / H37Rv)), … | inhibition, % at 1 µM | AID 588726, 2011;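 note: 0% = vehicle and 100% = reference inhibitor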
Target sequence (P9WQA3 whole entry, looked up): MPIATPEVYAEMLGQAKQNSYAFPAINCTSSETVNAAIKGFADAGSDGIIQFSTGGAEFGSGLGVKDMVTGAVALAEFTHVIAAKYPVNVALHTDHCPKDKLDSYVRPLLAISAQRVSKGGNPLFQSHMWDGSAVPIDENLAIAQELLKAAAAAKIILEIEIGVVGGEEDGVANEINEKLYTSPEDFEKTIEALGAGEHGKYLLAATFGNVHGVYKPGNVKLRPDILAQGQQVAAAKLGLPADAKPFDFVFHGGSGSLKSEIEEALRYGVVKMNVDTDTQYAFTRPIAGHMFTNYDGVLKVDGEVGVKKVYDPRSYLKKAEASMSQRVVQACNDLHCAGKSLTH
GDH-TPI counter-1 – GDH-TPI coupling enzyme inhibitors, primary screen, artefact control for M. tuberculosis FBA inhibitor project, biochemical, absorbance, full deck; GDH-TPI coupled enzyme counterscreen, NADH absorbance; inhibition, % at 4.8 µM; actives 1.2% (n = 360,000); in the data active = inhibition above about 30%;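 note: 0% = DMSO wells and 100% = wells lacking the enzyme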
Mtb hypoxia inh – PubChem AID 1159583. M. tuberculosis hypoxia-regulated fluorescent reporter, fluorescence. fluorescence inhibition, % (concentration not given with the values). actives 0.1% (n = 300,000); in the data active = fluorescence inhibition mostly above about 23%, no sharp cut-off; inactive = mostly below about 17%
BioA inh – M. tuberculosis BioA enzyme inhibitors, primary screen, biochemical, plate reader, single point, HTS; 7,8-diaminopelargonic acid synthase BioA (Mycobacterium tuberculosis); purified M. tuberculosis BioA enzyme; inhibition, % at 9.99 µM; actives 0.096% (n = 360,000); AID 602481, 2012; in the data active = inhibition above about 40%
FadD28 binding – inhibitors of FadD28 bisubstrate probe binding, primary screen, biochemical, fluorescence polarization, single point. Mycobacterium tuberculosis FadD28 fatty-acid-AMP ligase. inhibition, % at 12.5 µM. actives 0.22% (n = 360,000); in the data active = inhibition above about 8.5%, passing the limit was not always enough
Mtb FBA confirm – M. tuberculosis aldolase blockers, biochemical, fluorescence, strain H37Rv, confirmation. shares compounds with Mtb FBA inh. purified M. tuberculosis FBA, fluorescence read-out. inhibition, % at 1 µM. actives 78% (n = 5,600). AID 651616, 2012;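 note: 0% = vehicle wells and 100% = reference inhibitor wells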
GDH-TPI counter-2 – GDH-TPI coupling enzyme inhibitors, artefact control for M. tuberculosis FBA inhibitor project, biochemical, fluorescence, high throughput; shares compounds with Mtb FBA inh; GDH-TPI coupled enzyme counterscreen; inhibition, % at 1 µM; actives 81% (n = 5,600); AID 652141, 2013; in the data active = inhibition above about 10%
GDH-TPI dose – GDH-TPI coupling enzyme inhibitors, dose response, artefact control for M. tuberculosis FBA inhibitor project, biochemical, fluorescence, IC50 | shares compounds with Mtb FBA inh | GDH-TPI coupled enzyme assay, artifact counterscreen | IC50, µM | actives 79% (n = 170) | AID 652145, 2013; call rule not given here
* hit, by the source's call; . = not tested or not shown; + = active, no number. Cut-off read from the data, not from the text of the source, unless noted: active = inhibition above about 27%; inactive = the rest.

SMILES | Mtb FBA inh | GDH-TPI counter-1 | Mtb hypoxia inh | BioA inh | FadD28 binding | Mtb FBA confirm | GDH-TPI counter-2 | others
O=C(CC1CC1)Nc1ccc2c(c1)[C@@H]1C[C@H](CC(=O)N3CCCCC3)O[C@@H](CO)[C@@H]1O2 | . | . | . | 0.6 | . | . | .
CCOC(=O)c1cc2c(=O)n3ccccc3nc2n(Cc2ccc(Cl)cc2)c1=N | 19.8 | 5.1 | 6.4 | . | -1.4 | . | .
CC1CCCCN1Cc1c(O)ccc2c(=O)c(-c3ccc(Cl)cc3)coc12 (stereo not given) | 52.3* | 9.0 | 3.5 | -1.2 | 0.5 | 123.4* | 102.6*
COc1ccc(C#Cc2cnc3c(c2)C(=O)N([C@H](C)CO)C[C@H](C)[C@H](CN(C)CC2CCCC2)O3)cc1 | . | . | . | 2.1 | . | . | .
C=CCC(=O)N1CCCC(CCC(=O)NCc2ccccc2F)C1 (stereo not given) | 33.4* | -2.5 | 12.2 | . | 0.3 | 46.4* | 46.5*
COc1ccc(/C=C/C(=O)NC(=S)NNC(=O)c2cccs2)cc1OC | 2.2 | 20.8 | -1.1 | -0.8 | -3.0 | . | .
Cc1ccc(C)c(N(CC(=O)Nc2ccc(-c3nc4ccc(C)cc4s3)cc2)S(C)(=O)=O)c1 | 24.0 | 16.3 | 5.2 | -1.5 | 0.3 | . | .
COc1ccccc1Oc1coc2c(CN3CCN(C)CC3)c(O)ccc2c1=O | 80.4* | 17.1 | -0.4 | -0.3 | -0.2 | 90.6* | 72.7*
Cc1nccc(-c2ccc3c(c2)OCO3)n1 | 28.7* | 9.2 | 3.8 | . | 1.0 | 68.4* | 48.1*
COCCCNC(=O)Cc1c(C)c2c(cc(C)c3c(C(C)(C)C)coc32)oc1=O | 36.3* | 7.1 | 0.4 | 1.4 | -2.9 | 62.0* | 53.6*
Cc1ccc(-c2cc(C(=O)NCC3(N(C)C)CCCCC3)c3ccccc3n2)o1 | 29.4* | 25.9 | . | 0.6 | -2.4 | 22.9 | 15.5*
CC1=C[C@@H]2c3cccc4[nH]cc(c34)C[C@H]2N(C)C1 | 82.0* | 1.0 | . | -7.5 | 1.2 | 51.8* | 49.2*
CNC(=O)C[C@H]1CC[C@@H]2[C@@H](COc3ccc(NC(=O)Nc4ccc(F)c(F)c4)cc3C(=O)N2C)O1 | . | . | . | 38.8 | . | . | .
CN(C)c1nc(-c2cccs2)cc(C(F)(F)F)c1C#N | 34.5* | 17.2 | 4.4 | 0.8 | -4.2 | -0.4 | -4.2
O=C(Nc1cccc(F)c1)N1CCCCN2[C@H](CO)[C@@H](c3ccc(C#CC4CC4)cc3)[C@@H]2C1 | . | . | . | 4.7 | . | . | .
CCCc1cn(CC[C@@H]2CC[C@@H](NC(=O)C3CCCCC3)[C@H](CO)O2)nn1 | . | . | . | 2.8 | . | . | .
COc1ccc(S(=O)(=O)N(CCCN2CCCC2=O)Cc2cc3c(C)cc(C)cc3[nH]c2=O)cc1 | 32.6* | 28.6 | . | 2.2 | -2.1 | 13.3 | 7.9 | GDH-TPI dose=>10
CCn1c(SC(=O)NC2CCCCC2)nnc1-c1cccs1 | 45.5* | 15.9 | 5.3 | -0.1 | 0.1 | -2.4 | -0.4
N/C(=N\NC(=O)c1ccc(F)cc1)c1cc2ccccc2oc1=O | 2.0 | 11.5 | 11.7 | . | -0.6 | . | .
O=C(C[C@@H]1CC[C@H]2[C@@H](COC[C@H](O)CN2C(=O)Nc2ccc(F)cc2)O1)NCCc1ccccc1 | . | . | . | 0.8 | . | . | .
COc1ccc(/C=C2\N=C(SC)NC2=O)cc1 | -0.1 | 14.5 | . | . | 0.2 | . | .
CCN(CC)C(=O)C(=Cc1ccc2c(c1)OCO2)NC(=O)c1ccc(Br)cc1 | . | . | 5.4 | . | . | . | .
COc1cc(C=NNC(=O)CCN2CCN(Cc3ccccc3)CC2)cc(OC)c1OC | . | . | 1.7 | . | . | . | .
COc1ccc2c(c1)c1ncn(Cc3ccc(F)cc3)c(=O)c1n2C | 50.9* | 0.8 | -4.8 | 1.6 | -0.8 | 3.0 | -2.4
CN(C)CC(=O)N[C@@H]1CC[C@@H](CC(=O)NCc2ccccc2F)O[C@H]1CO | . | . | . | -1.0 | . | . | .
Cc1cc(C)nc(NN=Cc2cccc([N+](=O)[O-])c2)n1 | . | . | 6.3 | . | . | . | .
Cc1ccc(/C=N/NC(=O)c2ccc3c(c2)OCCO3)s1 | -5.2 | 13.2 | . | . | -2.0 | . | .
